From PubChem
Rows were chosen to be rich in hits. Some 19% of all compounds tested hit in one or more screens of this group.
ELG1 repair inh: inhibitors of ELG1-dependent DNA repair in HEK293T cells; Potency, µM (highest dose often 46.1 µM), without a hit: at the highest dose activity change, negative = inhibition, usual class: inhibitors; AID 504467; HEK293T ELG1-luciferase reporter, luminescence, 16 h; DNA damage induced by 5-fluorouridine; 330,000 tested, 2.3% active; also: potency is read from the fitted curve at half-maximal effect; nearly all actives have a fitted effect of over 55% in size
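HEK293T cells expressing luciferase-tagged ELG1 (2,000/well) received 5-Fluorouridine plus compound or DMSO for 16 hr at 37 °C. Luciferase was read by ONE-Glo luminescence after 30 min at room temperature.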
IL-1B inflam inh: blocks inflammasome-driven IL-1 beta release. THP-1 LPS/ATP IL-1B secretion, AlphaLISA, 16 h; stronger effect = lower value. AID 743279. 360,000 tested, 4.7% active. activity change, % at 57.5 µM; in the data active = activity change below about -50%; inconclusive = mostly about -30% to -49%
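THP-1 cells pretreated 1 hr with compounds (up to 57.5 uM final), then stimulated with LPS (250 ng/mL final) plus ATP (1.25 mM final); secreted IL-1B measured by AlphaLISA after 16 hr, decreased signal indicating inhibition.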
TDP1 cell CPT: growth inhibition of DT40 Tdp1-/-;hTDP1 cells with camptothecin (screen for TDP1 inhibitors); 420,000 tested, 12% active; chicken DT40 Tdp1-/-;hTDP1 cells + 20 nM CPT, ATP luminescence, 48 h; Potency, µM (series often up to 46.2 µM), without a hit: top-dose activity change, negative = growth inhibition, usual class: inhibitors; also: potency is read from the fitted curve at half-maximal effect; nearly all actives have a fitted effect of over 55% in size
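Chicken DT40 Tdp1-/- cells complemented with human TDP1, 400 cells/well, exposed to compounds plus 20 nM camptothecin for at least 48 h at 37 C; viability read as ATP content by CellTiter-Glo luminescence.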
HT1080 IDH1KD tx: HT-1080 IDH1 knockdown cell toxicity (counter line); HT-1080 IDH1 knockdown viability, ATP luminescence, 48 h; Potency, µM (titrated, usually from 46.1 µM), without a hit: at the top dose activity, negative = toxicity, usual class: cytotoxic; 360,000 tested, 2% active;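 also: potency is read from the fitted curve at half-maximal effect; 0% = DMSO wells and -100% = cell-free medium wells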
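IDH1KD HT-1080 cells, 750/well, RPMI + 5% FBS; compound pinned after 2 h settling; 48 h, 37 °C; CellTiter-Glo luminescence; % activity normalised to DMSO and no-cell wells; curves fitted, classed by r2 and efficacy.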
TDP1 cell noCPT: qHTS for Inhibitors of human tyrosyl-DNA phosphodiesterase 1 (TDP1): qHTS in cells in absence of CPT | DT40 Tdp1-/- hTDP1 cells, no CPT, ATP luminescence, 48 h | 420,000 tested, 15% active | Potency, µM (doses to about 46.2 µM), for inactives: at the top dose activity change, negative = growth inhibition, hits mostly inhibitors; also: potency is read from the fitted curve at half-maximal effect; nearly all actives have a fitted effect of over 55% in size
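Camptothecin absent (DMSO only). Human TDP1-complemented DT40 knockout cells, 400 cells/well, 37 °C for minimum 48 hr; ATP measured via CellTiter-Glo, 30 min dark incubation, luminescence.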
HT1080-NT tox: kills 2HG-producing HT-1080-NT fibrosarcoma cells | HT-1080-NT fibrosarcoma viability, CellTiter-Glo ATP luminescence, 48 h | 360,000 tested, 1.6% active | AID 686970 | Potency, µM (highest dose often 46.1 µM), for inactives: top-dose activity, negative = less viability, most hits filed as cytotoxic;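 also: NT is the 2HG producing partner of a matched IDH1 knockdown line; potency is read from the fitted curve at half-maximal effect; 0% = DMSO-treated cells and -100% = media-only wells without cells; nearly all actives have a fitted effect of over 55% in size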
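Read-out is CellTiter-Glo luminescence after 10 minutes at room temperature, following 48 hours' compound treatment of HT-1080-NT cells (750 cells/well, RPMI, 5% FBS, 37 degrees C).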
The depositor's hits bear a star; ? = inconclusive; . = no result given; ! = not confirmed by another sample; [ ] = another dose, or the depositor's remark. Unless noted, calls follow the shape of the dose curve; as a rule, active = well fitted curve in the direction sought with a large enough effect; inconclusive = small, poorly fitted or top-dose-only effect, or another doubt; inactive = no such curve, though single readings can be large; an effect the other way counts as inactive or inconclusive. Unless noted, % is scaled to controls: 0 for no effect and ±100 for the full control effect.

SMILES	ELG1 repair inh	IL-1B inflam inh	TDP1 cell CPT	HT1080 IDH1KD tx	TDP1 cell noCPT	HT1080-NT tox
COc1ccc(CN(Cc2cccn2C)S(=O)(=O)c2ccc(F)cc2)cc1	?	-14	-5%	0%	?	0%
COc1ccc(CNCc2cc(C)c(OC)cc2C)c(OC)c1	?	-63*	15µM*	?	12µM*	?
CC1CCc2c(sc(NC(=O)C3c4ccccc4Oc4ccccc43)c2C#N)C1 (stereo not given)	.	.	8%	.	6%	.
Cc1ccc(S(=O)(=O)CC(=O)Nc2nc(-c3ccccc3)cs2)cc1	?	-14	-18%	-24%	21µM*	-25%
CN(C)c1ccc(C=c2c3ccccc3n3c2cc(-c2ccc(Cl)cc2)[n+]3C)cc1	.	-119*	4.1µM*	?	4.6µM*	?
CCOC(=O)C1CCN(Cc2cn3c(-c4ccc(OC)cc4)nnc3s2)CC1	.	.	21µM*	.	?	.
COc1cc(C(=O)Nc2ccc3c(c2)ncn3C)cc(OC)c1OC	?	82	4.1µM*	?	2.9µM*	?
Cc1nn(-c2ccccc2)c2c1N(CC(=O)NCc1ccc(N(C)C)cc1)C(=O)CS2	.	.	?	.	18µM*	.
Cc1cccc(N2CCN(C(=O)c3ccc4c(c3)CCN4S(C)(=O)=O)CC2)c1C	?	-51*	13µM*	0%	?	0%
CCOc1ccc(NC(=O)c2cn(-c3ccc(OCC)cc3)c(=O)c3cc(OC)c(OC)cc23)cc1	?	-28	-9%	8%	-3%	9%
COc1cc(CCN2C(=O)N[C@@H](CCc3ccccc3)C(C(C)=O)=C2C)cc(OC)c1OC	-9%	-4	?	12%	23µM*	22%
COc1ccc(N2CCN(C(=O)COC(=O)CC(NC(N)=O)c3ccc(Cl)cc3)CC2)cc1 (stereo not given)	.	35	-26%	0%	?	7%
O=C(NCCCN1CCCCC1)c1cc(Sc2ccc(Cl)cc2)nc2ccccc12	.	.	16µM*	.	23µM*	.
COc1ccccc1N1CCN(S(=O)(=O)c2ccc(-c3coc(C)n3)cc2)CC1	.	.	1%	.	-15%	.
CCn1c2ccccc2c2nnc(N3CCN(c4cccc(Cl)c4)CC3)nc21	.	.	-20%	.	?	.
COC(=O)c1ccc(-c2nc3ccc(C)cc3o2)cc1	?	-16	10µM*	?	8.2µM*	-10%
Cc1ccnc(NC(=O)c2ccccc2NC(=O)C(C)(C)C)c1	?	49	18µM*	?	16µM*	?
CC(C)c1nnc(NC(=O)c2nc(S(=O)(=O)Cc3ccc(F)cc3)ncc2Cl)s1	?	-105*	4.6µM*	23µM*	4.1µM*	26µM*
Cc1nn(C)c2c1c(-c1ccccc1)cc(=O)n2CC(=O)NC(C)C	.	.	-16%	.	-2%	.
CCOc1ccc(N2C(=O)N(Cc3c(F)cccc3Cl)c3ccccc3S2(=O)=O)cc1	.	.	-27%	.	?	.
CCOC(=O)c1[nH]c2c(c1-c1ccccc1)C(=O)CC(c1ccc(OC)c(OC)c1)C2 (stereo not given)	?	-17	?	-10%	?	-8%
O=C(C1=C(O)C(=O)N(CC2CCCO2)C1c1cccc(O)c1)c1ccco1 (stereo not given)	-2%	11	5%	12%	3%	16%
CCN(CC(=O)NCc1ccc(Cl)cc1)C(=O)CSCC(=O)Nc1ccc(C)cc1	-1%	-93*	-15%	-9%	-19%	-14%
COc1ccc(NC(=O)CCc2nnc3n(CC(C)C)c(=O)c4ccccc4n23)cc1	.	.	0%	.	-20%	.
